KB-V1 MDR tox = KB-V1 MDR subline cytotoxicity; KB-V1 MDR cells viability, CellTiter-Glo, 72 h; Potency, µM (titrated, usually from 46.1 µM), actives largely listed as cytotoxic; hit rate 3.4% among 400,000; AID 1347076; also: nearly all actives have a fitted effect of over 60% in size
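Potencies derive from concentration-effect curves fitted to normalized luminescence (CellTiter-Glo) of KB-V1 cells treated for 72 h at 37 degrees C in phenol-red-free DMEM containing 10% FBS.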
MCF10A rerep = induces DNA re-replication in MCF 10a normal breast cells; AID 624296; hit rate 2.9% among 350,000; Potency, µM (highest dose often 46.1 µM), hits mostly activators; MCF 10A DNA re-replication, Hoechst nuclear intensity, 48 h; also: nearly all actives have a fitted effect of over 50% in size
SW480 rereplic = induces DNA re-replication in SW480 colon adenocarcinoma cells; SW480 DNA re-replication, Hoechst DNA content imaging, 48 h; Potency, µM (doses to about 46.1 µM), most hits filed as activators; hit rate 1.8% among 340,000; also: nearly all actives have a fitted effect of over 55% in size
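Image-based read-out: total Hoechst fluorescence of nuclei (405 nm excitation, 500-530 nm emission), with hits raising the fraction of high-intensity nuclei. SW480 colon cells incubated 48 hr with compounds at 37 C.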
PINK1 expr mod = changes PINK1 expression | PINK1 immunofluorescence, high-content cytometry, 24 h | Potency, µM (highest dose often 76.6 µM), actives largely listed as activators | hit rate 0.2% among 410,000 | AID 624263; active = well fitted activation curve with a large enough effect; inconclusive = small, poorly fitted or top-dose-only effect; cell line not stated here; also: nearly all actives have a fitted effect of over 65% in size
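Measures PINK1 amount and localization on or inside mitochondria by immunofluorescence. Stable cells get compounds at 5 concentrations for 24 hours before fixation and staining; CCCP controls included.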
KB-3-1 tox = KB-3-1 parental cell cytotoxicity. KB-3-1 viability, CellTiter-Glo ATP luminescence, 72 h. Potency, µM (top dose mostly 46.1 µM), most hits filed as cytotoxic. hit rate 1.4% among 400,000; also: nearly all actives have a fitted effect of over 60% in size
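Using CellTiter-Glo luminescence, growth of non-resistant KB-3-1 adenocarcinoma cells is assessed 72 h after pin-tool compound addition at 37 °C. Normalized responses across the concentration series yield fitted curves.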
Numbers stand for hits; n = inactive; u = inconclusive; x = no result shown. This is a sample that favours compounds with a hit; in the whole collection about 6.7% have one here. Unless noted, calls follow the shape of the dose curve; as a rule, active = well fitted curve in the direction sought with a large enough effect; inconclusive = small, poorly fitted or top-dose-only effect, or another doubt; inactive = no such curve, though single readings can be large; an effect the other way counts as inactive or inconclusive.

SMILES | KB-V1 MDR tox | MCF10A rerep | SW480 rereplic | PINK1 expr mod | KB-3-1 tox
COC(=O)c1c(NC(=O)Cn2cnc([N+](=O)[O-])n2)sc2c1CCC(C)C2 (centres undefined) | 16µM | u | n | n | n
Cc1nc(Nc2ccncc2)c2oc3ccccc3c2n1 | n | u | u | n | u
COc1ccc(NC(=O)N(C)C[C@H]2Oc3cc(Br)ccc3S(=O)(=O)N([C@H](C)CO)C[C@@H]2C)cc1 | n | x | x | n | n
COc1ccc(CCNc2cc(-c3ccccc3)nc3ncnn23)cc1 | 2.59µM | n | n | n | u
Cc1cccc(N(CC(=O)NCc2ccccc2)C(=O)Cn2nnc(-c3ccc(C)o3)n2)c1 | 2.91µM | n | n | n | n
O=C(/C=C/c1ccc(F)cc1)NCC1Cc2cccc(-c3ncccn3)c2O1 (centres undefined) | x | x | x | n | x
Cc1cc(C)cc(Cn2ncc(Cl)c(Cl)c2=O)c1 | 23.1µM | 3.66µM | 3.66µM | n | u
C/C(=N/Nc1nc(C)cc(-c2ccccc2)n1)c1ccco1 | 16.4µM | n | n | n | n
CC1CCCC(C)N1C(=O)COC(=O)c1cccc(S(=O)(=O)N(C)c2ccccc2)c1 (centres undefined) | n | n | n | n | n
Cc1oc(-c2ccccc2NC(=O)c2ccsc2)nc1CN(C)Cc1ccc2c(c1)CCCN2C | x | x | x | n | x
COc1cc(N2CCCC2)c(OC)cc1/C=C(/C#N)c1ccc(F)cc1 | n | u | n | n | u
CCCCOn1c(C)c(C(=O)OCC)c2c3nonc3ccc21 | 8.2µM | u | n | n | n
O=C(Cn1c(-c2ccccc2)c[n+]2ccsc12)c1ccccc1 | n | n | n | n | u
Fc1ccc(C2CCNCC2COc2ccc3c(c2)OCO3)cc1 (centres undefined) | u | u | u | n | u
Cc1cc(C)c(NC(=O)c2cc(C)nc3c2c(C)nn3-c2cccc(F)c2)c(C)c1 | u | x | x | n | n
CCn1cc(C(=O)OCC(=O)Nc2cccc(C(C)=O)c2)c(=O)c2ccc(C)nc21 | u | x | x | n | n
O=C(COc1ccccc1)NNc1c2ccccc2nc2ccccc12 | 18µM | n | n | n | n
COc1ccc(OC)c(S(=O)(=O)Nc2ccc3c(c2)OCCO3)c1 | n | x | x | n | n
CCc1nc(N2CCN(Cc3ccc4c(c3)OCO4)CC2)c2oc3ccccc3c2n1 | 10µM | 9.2µM | u | x | 20µM
OC[C@@H]1CN(Cc2cccs2)C[C@H](n2cnc3c(N4CCCC4)ncnc32)O1 | n | x | x | n | n
O=C(NNc1ccccc1Br)C(O)(c1cccc(C(F)(F)F)c1)c1cccc(C(F)(F)F)c1 | 18.4µM | u | u | n | u
Cc1ccc(S(=O)(=O)CCC(=O)NC2CCCC2)cc1 | n | n | 21µM | n | n
COc1cccc(-c2cc(C(=O)NCCc3ccc(C)cc3)[nH]n2)c1 | n | x | x | n | n
Cc1cc(C)cc(NC(=O)CCc2nnc3n(C)c(=O)c4sccc4n23)c1 | n | x | x | n | n
O=C(/C=C/c1ccc(C(F)(F)F)cc1)Nc1cccc([S+](=O)([O-])Nc2ccccc2F)c1 | n | x | x | x | n
SMILES | KB-V1 MDR tox | MCF10A rerep | SW480 rereplic | PINK1 expr mod | KB-3-1 tox
COC(=O)c1ccc(C)c(NC(=S)NCc2ccc(Cl)cc2)c1 | 23.1µM | n | n | n | n
COCCn1c(=O)sc2ccccc2c1=O | n | u | n | n | n
Cc1cccc(C)c1NC(=O)CSc1nnc(Cn2nnc(-c3ccccc3)n2)n1-c1ccccc1 | 8.2µM | n | n | n | n
O=c1cc(CSc2ccccc2)[nH]c2ccc(F)cc12 | n | x | x | n | n
COC(=O)c1cc(=O)n(-c2ccccc2)c(=Nc2ccccc2)s1 | n | 18µM | u | n | u
CC1CCCC(NC(=S)NC(=O)c2ccco2)C1C (centres undefined) | 18µM | n | n | n | n
COc1ccccc1NS(=O)(=O)c1cccc(C(=O)N/N=C/c2ccc([N+](=O)[O-])o2)c1 | u | 21µM | 13µM | u | u
CCCN(CCC)S(=O)(=O)c1ccc(C(=O)Nc2nc3c(s2)CCc2ccccc2-3)cc1 | n | n | n | n | 9.2µM
COc1ccc(-c2ccc(C#N)c(SCC(=O)NCCc3ccccc3)n2)cc1OC | n | n | n | n | n

Bioassay records (PubChem)
